The values below come from PubChem BioAssay AID740 (SRMLSC, 2007).

Out of some 96,000 compounds screened, about 65 (0.07%) were called active. Rule as the data show it: active = inhibition above about 25%; inactive = the rest. The full list was thinned out, with actives kept by preference.

The test in a line: unspecified inhibition readout at 50 µM (AID 740). Particulars: unspecified screen; stronger effect = higher value.
For the molecule `O=C1CC(C(=O)Nc2ccccc2)C2(CCCCC2)O1` (stereo unspecified), the inhibition was 1.6% (inactive).

`CCCCCC(O)CCc1n[nH]c(=S)n1-c1ccccc1` (stereo unspecified): the inhibition result was “inactive”.

Take `COc1ccc(CCN(Cc2cc3cc(C)c(C)cc3nc2Cl)C(=O)C2CC2)cc1`: the inhibition entry was “inactive”.

`O=C1NCCCc2c1oc1ccc(O)cc21`: the inhibition is 38.5% (active).

For the molecule `Cc1ccc(/C=C/C(=O)c2c(C)cc(C)[nH]c2=O)cc1`, the inhibition is 35.2% (active).

As for `CN1CCN(S(=O)(=O)c2ccc(NC(=O)Cc3cccs3)cc2)CC1`, the inhibition entry was “inactive”.

For the molecule `COC(=O)c1sc(S(=O)(=O)N2CCN(c3ccccc3)CC2)c(C(=O)OC)c1C`, the inhibition is 1.69% (inactive).

For `COC(=O)c1ccc2ccn(CC(=O)NC(C)C)c2c1`, the inhibition result was “inactive”.

Turning to `CCc1c(C)nc2[nH]nc(-c3ccccc3)n2c1=O`, the inhibition was 39.6% (active).

On to `O=C(c1ccco1)N1N=C(c2cccs2)CC1c1ccc(F)cc1` (stereo unspecified), for which the inhibition was 6.17% (inactive).

For the molecule `CCCN(CCC)C(=O)Cn1c(=O)n(CCCCC(=O)NC2CCCC2)c(=O)c2ccccc21`, the inhibition was 0.15% (inactive).

Consider `OC(CN1CCOCC1)Cn1c(-c2cccc(Cl)c2)nc2ccccc21` (stereo unspecified), for which the inhibition is 1.12% (inactive).

Take `O=C1Cc2ccccc2C(c2ccc(Br)cc2)N1` (stereo unspecified): the inhibition result was “inactive”.

Take `O=C(COC(=O)C(Cc1ccccc1)NC(=O)c1ccco1)NC1CC1` (stereo unspecified): the inhibition is 2.73% (inactive).

With `O=C(c1cnn2c(C(F)(F)F)cc(-c3ccccc3)nc12)N1CCOCC1`, the inhibition is 37.1% (active).

As for `COc1ccc(S(=O)(=O)Nc2cc(C)c(O)cc2C(C)C)cc1`, the inhibition entry was “inactive”.

Turning to `C=CCSc1nnc(-c2ccc(Cl)cc2Cl)o1`, the inhibition is 37.9% (active).

For the molecule `Cc1nnc(SC(=O)N2c3ccccc3Sc3ccccc32)s1`, the inhibition was 30% (active).

Turning to `Cc1ccc(CSc2nnc(-c3cccnc3)o2)cc1`, the inhibition entry was “inactive”.

On to `O=C(Nc1ccccc1-c1ccccc1)c1ccc(NC(=O)c2ccco2)cc1`, for which the inhibition is 61.8% (active).

With `Cc1ccccc1C(=O)Nc1ccc2nc3n(c(=O)c2c1)CCC3`, the inhibition was 0.71% (inactive).

For the molecule `NC(=O)c1c(NC(=O)CSc2nnc(-c3ccco3)n2-c2ccccc2)sc2c1CCC2`, the inhibition result is “inactive”.

For the molecule `CCn1cc(C(=O)O)c(=O)c2cc(F)c(N3CCN(C(=O)Nc4ccccc4)CC3)cc21`, the inhibition was 1.47% (inactive).

Regarding `CC(NC(=O)C1CCCN1S(=O)(=O)c1cccc2cccnc12)c1ccccc1` (stereo unspecified), the inhibition was 3.39% (inactive).

Turning to `CCC(Oc1ccccc1)C(=O)Nc1ccc(-c2nnc(-c3ccco3)o2)cc1` (stereo unspecified), the inhibition was 28.2% (active).

Consider `CCc1c(C)nc2[nH]nc(NC(=O)C(F)(F)F)n2c1=O`, for which the inhibition is 1.45% (inactive).

With `C=CCN(c1ccc(C(=O)N2CCCC2)cc1)S(C)(=O)=O`, the inhibition result is “inactive”.

In the case of `Cc1ccccc1N(CC(=O)NC1CCCC1)C(=O)c1oc(C(C)(C)C)cc1C`, the inhibition was 2.02% (inactive).

Turning to `CN1CCN(c2nc(-c3ccc(Br)cc3)nnc2-c2ccccc2)CC1`, the inhibition result was “inactive”.

Regarding `CC(C)(C)OC(=O)NCCc1nnc(SCc2ccc(Cl)cc2)o1`, the inhibition is 26.6% (active).

In the case of `CCOC(=O)CSc1nnc(C2CCCCC2)n1C`, the inhibition result is “inactive”.

`O=C(O)c1cc2nc(-c3ccc(F)cc3)cc(C(F)(F)F)n2n1`: the inhibition was 1.93% (inactive).

Regarding `CCOc1ccc(NC(=O)NCCCN2CCCC2)cc1`, the inhibition is 0.93% (inactive).

For the molecule `Nc1nc(SCc2ccccc2)[nH]c(=O)c1-c1ccccc1`, the inhibition entry is “inactive”.

As for `CCc1nnc(NC(=O)CSc2nnc(CNc3ccc(F)cc3)n2C2CCCCC2)s1`, the inhibition result is “inactive”.

Turning to `CC(C)CC(c1nnnn1C(C)(C)C)N1CCN(C2CCCC2)CC1` (stereo unspecified), the inhibition was 0.26% (inactive).

Turning to `CC(NC(=O)c1ccc(S(=O)(=O)N(C)C)cc1)c1ccccc1` (stereo unspecified), the inhibition is 26.5% (active).

For `COc1ccc(C(=O)CSc2nc(C)cc(=O)[nH]2)cc1`, the inhibition result was “inactive”.

On to `CC(C)(C)OC(=O)NCCc1nnc(SCC(=O)c2ccc(Cl)cc2)o1`, for which the inhibition result was “inactive”.

With `Cc1noc(C)c1CSc1nc2sc(C)c(C)c2c(=O)n1-c1ccccc1`, the inhibition is 6.13% (inactive).

As to `CNC(=O)c1ccc(Oc2ccc(C(=O)NC)cc2)cc1`, the inhibition was 0.48% (inactive).

As for `CCCCOc1cccc(NC(=O)CSc2nccn2C)c1`, the inhibition result was “inactive”.

For `Cc1cccc(NC(=O)C2CC(=O)OC23CCCCC3)c1` (stereo unspecified), the inhibition is 41.1% (active).

For the molecule `Cc1noc(C)c1CSc1nc2sc(C)c(C)c2c(=O)n1C1CCCC1`, the inhibition is 25.2% (active).

Consider `CCNc1nnc(-c2ccccc2OC)s1`, for which the inhibition result was “inactive”.

For the molecule `O=C(CSc1ccc2nnc(-c3ccccc3)n2n1)NCc1ccco1`, the inhibition was 3.91% (inactive).

As for `CCc1ccc(/C=C/C(=O)c2c(C)cc(C)[nH]c2=O)cc1`, the inhibition was 24.9% (inactive).

Consider `O=C(O)c1ccc(CN2C(=O)CSC2=S)cc1`, for which the inhibition result was “inactive”.

Consider `Cn1nc(C(=O)Nc2c(-c3ccccc3)nc3sccn23)c2ccccc2c1=O`, for which the inhibition is 2.2% (inactive).

Consider `O=C(Nc1ccccc1)N1CCn2c1nc1ccccc12`, for which the inhibition is 1.31% (inactive).

For `Cc1nc(SCC(=O)c2ccccc2)n[nH]1`, the inhibition is 0.25% (inactive).

On to `Cc1c(C(=O)Nc2ccncc2)oc2ccccc12`, for which the inhibition result was “inactive”.

Consider `C=CCNC(=S)Nc1cccc2ccccc12`, for which the inhibition was 0.02% (inactive).

Take `COc1ccc(C2NC(=S)NC3=C2CCc2cc(OC)ccc23)cc1` (stereo unspecified): the inhibition result was “inactive”.

As to `Cc1cc(C)c(C(=O)/C=C/c2ccc(C(C)C)cc2)c(=O)[nH]1`, the inhibition was 1.62% (inactive).

Take `CC(=O)N=C1SC2CS(=O)(=O)CC2N1c1c(Cl)cccc1Cl` (stereo unspecified): the inhibition was 0.54% (inactive).

In the case of `O=C(CC(c1ccccc1)c1ccccc1)Nc1ccc(Cl)cn1`, the inhibition entry is “inactive”.

Regarding `CC(c1ccco1)N(C(=O)COc1ccccc1[N+](=O)[O-])c1ccccn1` (stereo unspecified), the inhibition was 0.73% (inactive).

Regarding `CC(C)c1cc(NC(=O)C(C)(C)C)cc(C(C)C)c1O`, the inhibition is 0.31% (inactive).

`Cc1ccc(CNC(=O)CCS(=O)(=O)c2cccc3nsnc23)cc1`: the inhibition is 0.45% (inactive).

In the case of `CN1c2ccsc2C(O)=C(C(=S)Nc2ccccc2)S1(=O)=O`, the inhibition was 64.3% (active).

For `CCC(NS(=O)(=O)c1ccc(OC)cc1)C(=O)NCCC1=CCCCC1` (stereo unspecified), the inhibition is 0.42% (inactive).

In the case of `CCC1(c2cccc(Cl)c2)NC(=O)N(Cc2cc(C(=O)OC)c(C)o2)C1=O` (stereo unspecified), the inhibition result was “inactive”.

Consider `CCOC(=O)/C=C1\SCC(=O)N1CC(=O)NC1CCCCC1`, for which the inhibition was 0.43% (inactive).

Consider `CC(NC(=O)c1ccc(F)cc1)c1ccccc1` (stereo unspecified), for which the inhibition is 1.4% (inactive).

Regarding `CCN1CCN(CC(O)COc2ccc(C(C)=O)cc2)CC1` (stereo unspecified), the inhibition was 0.4% (inactive).

What is called inhibition is the percentage by which the read-out fell short of the control.
